Experimental data reported in the supplement of paper PMC9135407.
Counter-ions that a name gives are not always drawn.

What follows are molecules tested on primary human hepatic stellate cells (donor 1) (assay: PSMB2 reference mRNA level vs DMSO (fold); higher = more PSMB2 expression). Conditions: 48 h.
Experimental: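 Secondary qRT-PCR screen in primary human HSCs (donor 1), 384-well plates, with compounds dispensed in quadruplicate and incubated for 48 h. Cells-to-CT lysates were used for multiplexed TaqMan qPCR of ACTA2 or COL1A1 with PSMB2 as reference. Fold changes versus DMSO come from a linear model (Ct_gene ~ Ct_PSMB2 + plate + chemical). A hit is defined as COL1A1 and ACTA2 FC <0.5 (FDR <0.05) with PSMB2 between 0.2 and 2.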

| SMILES | PSMB2 reference mRNA level |
| --- | --- |
| CNc1nccc(-c2cccnc2Oc2cc(C(=O)Nc3cccc(C(F)(F)F)c3)ccc2C)n1 (33.3333 µM) | 0.887 |
| CCN1CCC(n2cc(CNc3cc(Cl)c4ncc(C#N)c(Nc5ccc(F)c(Cl)c5)c4c3)nn2)CC1 (33.3333 µM) | 0.0139 |
| NC(N)=NC(=O)c1nc(Cl)c(N2CCCCCC2)nc1N [5-(N,N-hexamethylene)amiloride] (33.3333 µM) | 0.641 |
| CNCCCC1c2ccccc2C=Cc2ccccc21 [Protryptyline hydrochloride] (22.2333 µM) | 1.06 |
| Cn1cc(CNCC2CCN(c3ncc(C(=O)NO)cn3)CC2)c2ccccc21 [Quisinostat] (33.3333 µM) | 0.103 |
| Cc1nc2ccc(-n3ncc(C(=O)c4cc5ccccc5[nH]4)c3N)cc2[nH]1 (33.3333 µM) | 0.324 |
| CC1(C)CC(=O)c2c(C(F)(F)F)nn(-c3ccc(C(N)=O)c(N[C@H]4CC[C@H](OC(=O)CN)CC4)c3)c2C1 (33.3333 µM) | 0.59 |
| c1ccc2c(NCCCCCCCNc3c4c(nc5ccccc35)CCCC4)c3c(nc2c1)CCCC3 [bis(7)-Tacrine] (3.33333 µM) | 0.971 |
| CC(C)c1cc(-c2n[nH]c(=O)n2-c2ccc3c(ccn3C)c2)c(O)cc1O [Ganetespib (STA-9090)] (33.3333 µM) | 0.415 |
| COC(=O)C[C@](O)(CCCC(C)(C)O)C(=O)O[C@@H]1C(OC)=C[C@]23CCCN2CCc2cc4c(cc2[C@H]13)OCO4 [Homoharringtonine] (33.3333 µM) | 0.38 |
